Laboratory results as given in PubChem BioAssay AID492998 (Southern Research Specialized Biocontainment Screening …, 2010).
About 550 (24%) of roughly 2,300 compounds were called active. How the calls were made is not given here. Only a sample is shown. Results with a measured potency or affinity are listed apart.

assay: Vero E6 cell cytotoxicity, dose response, cytotoxicity control for non-replicating M. tuberculosis project, secondary assay (AID 492998); settings: series mostly up to 20 µM; viability: at the top concentration;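 further: 100% = vehicle-treated cells and 0% = background wells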

SMILES	viability
CC(C)=CC1C(C(=O)Nc2ccc(Br)cn2)C1(C)C (stereo not drawn)	82.3% (inactive)
O=C(NCCCN1CCOCC1)c1c(O)c2cc(Br)cc(Br)c2[nH]c1=O	77.8% (inactive)
COc1ccc(C(CCNCc2ccc(OC(C)C)cc2)C(C)C)cc1 (stereo not drawn)	76.2% (inactive)
COc1ccc(C(C)NC(=O)CCc2ccccc2)cc1 (stereo not drawn)	108% (inactive)
CCOC(=O)CN1NC2(CCC(C)CC2)NC1=S (stereo not drawn)	92.4% (inactive)
COc1ccc(COC(=O)CCNC(=O)c2ccc(Cl)cc2)cc1	103% (inactive)
COc1ccc(-c2[nH]ncc2CN2CCCCCCC2)c(OC)c1	102% (inactive)
Sc1oc(-c2ccccc2)cc1C=Nc1ccccc1	90.2% (inactive)
CCOC(=O)c1c(-c2ccccc2)csc1NC(=O)CCN1CCOCC1	90.4% (inactive)
CN1c2ccsc2/C(=N/Nc2ccccc2)CS1(=O)=O	89.2% (inactive)
CCOC(=O)CNC(=O)CNC(=O)c1nn(-c2ccc(OC)c(Cl)c2)c(=O)c2ccccc12	98.3% (inactive)
CCOC(=O)c1ccc(NC2=CC(=O)C(=O)c3ccccc32)cc1	99.2% (inactive)
O=C(O)c1ccccc1C(=O)NNc1ccc(F)cc1	101% (inactive)
CCOC(=O)COc1cc(O)c2c(=O)cc(-c3ccccc3)oc2c1	101% (inactive)
CCOC(=O)CCNC(=O)c1ccc2nc(C3CCCCC3)oc2c1	103% (inactive)
O=C(Nc1ccc(Cl)cn1)C1COc2ccccc2O1 (stereo not drawn)	104% (inactive)
COC(=O)COc1ccc2cc(-c3ccc(OC)cc3)c(=O)oc2c1	101% (inactive)
COC(=O)CN(C#N)c1nc(N(C)C)nc(N(C)C)n1	95.9% (inactive)
CC(/C=C/c1ccccc1F)=N\NC(=O)c1ccccc1	78.2% (inactive)
Cc1ccc(NC(=S)C2=C(O)c3sccc3N(C)S2(=O)=O)cc1	108% (inactive)
Cc1ccc(OCC(=O)N2CCCc3ccccc32)cc1	93.3% (inactive)
Cc1ccc(NC(=O)CO/N=C/c2ccc(N(C)C)cc2)cc1	96.9% (inactive)
COc1ccc(C(=O)C=CNNC(=O)c2ccc(Cl)cc2)cc1	72% (inactive)
Cc1ccc(C(=O)C=CNNC(=O)c2ccccc2)cc1	102% (inactive)
O=C(COc1ccc(F)cc1)Nc1ccc2c(c1)OCCO2	92.4% (inactive)
Cc1ccc(-n2cc(CNCCn3nc(C)cc3C)c(-c3ccc(F)cc3)n2)cc1	77.2% (inactive)

SMILES	viability
Cc1ccc(-n2cc(CNCCc3cscn3)c(-c3ccc(F)cc3)n2)cc1	72.5% (inactive)
COc1ccc(OCc2n[nH]c(=S)o2)cc1	95.9% (inactive)
Cc1cccc(NC(=O)CO/N=C/c2ccc3c(c2)OCO3)c1	116% (inactive)
CCc1nnc(NC(=O)CN2CCN(Cc3ccc(F)cc3)CC2)s1	91.9% (inactive)
COC(=O)COc1ccc2c(=O)c(-c3ccccc3)coc2c1	107% (inactive)
c1ccc2cc(OCCCn3ccnc3)ccc2c1	99.2% (inactive)
C=CCc1cc(Cl)ccc1OCCCn1ccnc1	89% (inactive)
CC(C)COc1ccc(C(=O)CCN2CCCCC2)cc1	97.1% (inactive)
COc1ccc(C(=O)CCN2CCCCCC2)cc1	78.6% (inactive)
CC(CN1CCOCC1)OC(=O)c1ccc(Br)cc1 (stereo not drawn)	79.2% (inactive)
Cc1ccc(NC(CC(=O)c2ccccc2)C(=O)O)cc1Cl (stereo not drawn)	111% (inactive)
COc1ccc2cc(C(=O)NCc3ccccc3CN3CCCC3)ccc2c1	83.7% (inactive)
CC(CN1CCOCC1)OC(=O)c1ccc2c(c1)OCCO2 (stereo not drawn)	94% (inactive)
CC(NC(=O)OCc1ccccc1)c1ccccc1 (stereo not drawn)	86% (inactive)
CCCCOc1ccc(NC(=O)CN2CCN(Cc3ccccc3)CC2)cc1	92.7% (inactive)
O=S(=O)(CCN1CCN(c2ccccn2)CC1)c1ccc(Cl)cc1Cl	96% (inactive)
O=C(N[C@@H]1C[C@H]2CC[C@@H]1C2)c1ccco1	109% (inactive)
Cc1ccc(NCCC(=O)c2cccs2)cc1C	83.6% (inactive)
O=C(OCn1nnc2ccccc2c1=O)c1ccc(N2CCOCC2)c([N+](=O)[O-])c1	90.7% (inactive)
CCOC(=O)C1=C(C)NC(=O)NC1c1ccc(-c2ccc(F)cc2)o1 (stereo not drawn)	85.3% (inactive)
CCOC(=O)c1ccc(N=C2SC(C(=O)Nc3ccc(C(=O)O)cc3)CC(=O)N2Cc2cccs2)cc1 (stereo not drawn)	94% (inactive)
O=c1oc2ccccc2nc1/C=C(\O)c1ccc(Br)cc1	107% (inactive)
O=C(CCN1CCCCCC1)c1ccccc1	92.9% (inactive)
O=C(CCSc1ccccc1)N1CCCC1	92.7% (inactive)
Cc1nnc(N/N=C/c2ccc(Br)cc2)n1N	113% (inactive)
COCCSc1nnc(NC(=O)CCS(=O)(=O)Cc2ccccc2)s1	92.1% (inactive)

SMILES	viability
CCCCOc1ccc(CSCCN)cc1Cl	105% (inactive)
CC(=O)c1ccc(NC(=O)C(Cc2ccccc2)n2cccc2)cc1 (stereo not drawn)	97% (inactive)
Cc1ccccc1C(=O)NNc1ccc([N+](=O)[O-])cc1	103% (inactive)
Cc1ccc(NC(=O)ON=C2CCCC2)cc1	102% (inactive)
Cc1cc(C)n(-c2ccc(C(=O)Oc3ccc4c(c3)OCO4)cc2)n1	106% (inactive)
CCN(CC)CCSc1nnc2c3cc(C)ccc3n(Cc3ccccc3)c2n1	98.4% (inactive)
Cc1c(C(=O)NNC(=O)c2csc(N3CCOCC3)n2)oc2ccccc12	93.1% (inactive)
NC(=O)N/N=C/c1ccccc1OC(=O)c1cc2ccccc2oc1=O	114% (inactive)
O=C(Nc1ccccc1)c1ccc(Br)o1	96.5% (inactive)
CCC(C)(C)NC(=O)c1ccc(Br)o1	110% (inactive)
CC(C)(C)OC(=O)N/N=C\c1ccc(OC(=O)c2ccco2)cc1	108% (inactive)
CC1(c2nnc(-c3ccccc3)o2)CC(c2ccc(Cl)cc2)=NO1 (stereo not drawn)	102% (inactive)
Clc1ccc(OCCOCCN2CCc3ccccc3C2)c(Cl)c1	90.1% (inactive)
COc1ccccc1/C=C/C=N/NC(=O)c1ccncc1	104% (inactive)
Cc1cc(C)n(-c2ccc(C(=O)OCC(=O)Nc3cc(Cl)ccc3[N+](=O)[O-])cc2)n1	106% (inactive)
Cc1ccc(CN2CC(C(=O)OCc3ccccc3Cl)CC2=O)cc1 (stereo not drawn)	98.3% (inactive)
Cc1ccc(C(=O)COC(=O)CCc2ccc(S(=O)(=O)N3CCCCC3)cc2)cc1	98.9% (inactive)
Cc1ccc(N2NC(=O)/C(=C/C=C/c3ccco3)C2=O)cc1C	98.1% (inactive)
Cc1ccc(OCCCCn2ccnc2)c(Cl)c1	84.3% (inactive)
CC1(C)Oc2ccc(NC(=O)C3COc4ccccc4O3)cc2O1 (stereo not drawn)	97.8% (inactive)
O=C(Oc1ccccc1Cl)c1ccc2c(=O)n3c(nc2c1)CCC3	95.4% (inactive)
CCOc1ncccc1C(=O)OCC(=O)N1CCc2ccccc21	98.4% (inactive)
C=CCOC(=O)c1ccc(-n2cnc(C)n2)nc1	102% (inactive)
O=C1CCC/C(=N/Nc2ccc(Cl)cc2)C1	96.4% (inactive)
CCc1nnc(N/N=C/c2c(F)cccc2Cl)n1N	106% (inactive)
CCc1ccc(Cc2cnc(NC(=O)C3=NCCN3)s2)cc1	89.2% (inactive)
